PubChem BioAssay (Tox21)
Results filed as inconclusive are left out. Calls of active or inactive are those of the source. The call rests on the fitted dose curve; in most records, active means well fitted curve in the direction sought with a large enough effect in the repeat runs; inconclusive means weak or mixed curves; inactive means no such curve, though single readings can be large; an effect the other way counts as inactive or inconclusive.

Key:
[1] = A CellTox Green Cytotoxicity Assay to monitor cytotoxicity in HEK293 cells - 40 hour (AID 1224871); conditions: CellTox Green fluorescence; series mostly up to 76.8 µM; further: nearly all actives have a fitted effect of over 45% in size
Outline: (§1)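 Homogeneous no-lysis format: HEK293 cell suspension mixed with CellTox Green reagent, seeded, incubated 5 h at 37 C/5% CO2, then dosed by pintool with compound in DMSO.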

[2] = qHTS RealTime-Glo MT Cell Viability Assay in HEK293 cells - 16 hour (AID 1224872); conditions: RealTime-Glo luminescence; series mostly up to 76.8 µM; further: top concentration of the series differs between compounds; nearly all actives have a fitted effect of over 50% in size
Outline: (§2)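 Assay medium contained NanoLuc luciferase plus cell-permeant prosubstrate, added with HEK293 cells at 600 cells/well. After 5 h at 37 C/5% CO2 compounds were added; plates stayed at 37 C for 40 h with serial luminescence reads.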

[3] = qHTS RealTime-Glo MT Cell Viability Assay in HepG2 cells - 8 hour (AID 1224873); conditions: RealTime-Glo luminescence; series mostly up to 76.8 µM; further: nearly all actives have a fitted effect of over 55% in size
Outline: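 HepG2 cells (600/well) mixed with RealTime-Glo MT reagent, settled 5 h at 37 C/5% CO2 before compound addition. Nonlytic NanoLuc luminescence from viable-cell prosubstrate reduction read repeatedly during 40 h treatment at 37 C.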

[4] = qHTS RealTime-Glo MT Cell Viability Assay in HEK293 cells - 40 hour (AID 1224874); conditions: RealTime-Glo luminescence; max response: stronger effect = lower value; further: nearly all actives have a fitted effect of over 50% in size
Outline: (§3)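 Measured as luminescence from the same continuously cultured HEK293 wells at successive time points (0, 8, 16, 24, 32, 40 h) after compound addition. Reagent present from seeding; dosing at 5 h; incubation 37 C.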

[5] = A CellTox Green Cytotoxicity Assay to monitor cytotoxicity in HEK293 cells - 24 hour (AID 1224875); conditions: CellTox Green fluorescence; series mostly up to 76.8 µM; further: nearly all actives have a fitted effect of over 45% in size
Outline: as §1

[6] = A CellTox Green Cytotoxicity Assay to monitor cytotoxicity in HepG2 cells - 16 hour (AID 1224876); conditions: CellTox Green fluorescence; series mostly up to 76.8 µM; further: nearly all actives have a fitted effect of over 45% in size
Outline: (§4)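 Fluorescent DNA-binding dye, 600 HepG2 cells/well, 5 h preincubation then compound in DMSO; same plates read at 0–40 h, 37 C.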

[7] = qHTS RealTime-Glo MT Cell Viability Assay in HepG2 cells - 32 hour (AID 1224877); conditions: RealTime-Glo luminescence; series mostly up to 76.8 µM; further: nearly all actives have a fitted effect of over 55% in size
Outline: (§5)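 qHTS, HepG2, 600 cells/well, RealTime-Glo (NanoLuc + prosubstrate) added with cells; 5 h preincubation; DMSO compound addition; 37 C; luminescence at 0/8/16/24/32/40 h.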

[8] = A CellTox Green Cytotoxicity Assay to monitor cytotoxicity in HepG2 cells - 24 hour (AID 1224878); conditions: CellTox Green fluorescence; series mostly up to 76.8 µM; further: nearly all actives have a fitted effect of over 45% in size
Outline: as §4

[9] = A CellTox Green Cytotoxicity Assay to monitor cytotoxicity in HepG2 cells - 40 hour (AID 1224879); conditions: CellTox Green fluorescence; series mostly up to 76.8 µM; further: nearly all actives have a fitted effect of over 40% in size
Outline: as §4

[10] = qHTS RealTime-Glo MT Cell Viability Assay in HEK293 cells - 0 hour (AID 1224880); conditions: RealTime-Glo luminescence; series mostly up to 76.8 µM
Outline: as §3

[11] = A CellTox Green Cytotoxicity Assay to monitor cytotoxicity in HEK293 cells - 32 hour (AID 1224881); conditions: CellTox Green fluorescence; series mostly up to 76.8 µM; further: nearly all actives have a fitted effect of over 40% in size
Outline: as §1

[12] = A CellTox Green Cytotoxicity Assay to monitor cytotoxicity in HepG2 cells - 0 hour (AID 1224882); conditions: CellTox Green fluorescence; series mostly up to 76.8 µM; further: nearly all actives have a fitted effect of over 35% in size
Outline: as §4

[13] = A CellTox Green Cytotoxicity Assay to monitor cytotoxicity in HEK293 cells - 8 hour (AID 1224884); conditions: CellTox Green fluorescence; series mostly up to 76.8 µM; further: nearly all actives have a fitted effect of over 35% in size
Outline: as §1

[14] = qHTS RealTime-Glo MT Cell Viability Assay in HepG2 cells - 16 hour (AID 1224885); conditions: RealTime-Glo luminescence; series mostly up to 76.8 µM; further: nearly all actives have a fitted effect of over 50% in size
Outline: as §5

[15] = qHTS RealTime-Glo MT Cell Viability Assay in HEK293 cells - 24 hour (AID 1224886); conditions: RealTime-Glo luminescence; series mostly up to 76.8 µM; further: top concentration of the series differs between compounds; nearly all actives have a fitted effect of over 50% in size
Outline: as §2

[16] = qHTS RealTime-Glo MT Cell Viability Assay in HEK293 cells - 8 hour (AID 1224887); conditions: RealTime-Glo luminescence; series mostly up to 76.8 µM
Outline: as §3

[17] = A CellTox Green Cytotoxicity Assay to monitor cytotoxicity in HEK293 cells - 16 hour (AID 1224888); conditions: CellTox Green fluorescence; series mostly up to 76.8 µM; further: nearly all actives have a fitted effect of over 35% in size
Outline: as §1

[18] = qHTS RealTime-Glo MT Cell Viability Assay in HepG2 cells - 0 hour (AID 1224889); conditions: RealTime-Glo luminescence; series mostly up to 76.8 µM; further: nearly all actives have a fitted effect of over 50% in size
Outline: as §5

[19] = A CellTox Green Cytotoxicity Assay to monitor cytotoxicity in HepG2 cells - 8 hour (AID 1224890); conditions: CellTox Green fluorescence; series mostly up to 76.8 µM; further: nearly all actives have a fitted effect of over 45% in size
Outline: as §4

[20] = A CellTox Green Cytotoxicity Assay to monitor cytotoxicity in HepG2 cells - 32 hour (AID 1224883); conditions: CellTox Green fluorescence; series mostly up to 76.8 µM; further: nearly all actives have a fitted effect of over 50% in size
Outline: as §4
On the % scale 0 is the no-effect control and ±100 the full control effect.

Clc1cccc(N2CCNCC2)c1
inactive: Potency [1] | Potency [2] | Potency [3] | max response [4] 8.54% | Potency [5] | Potency [6] | Potency [7] | Potency [8] | Potency [9] | outcome [10] | Potency [11] | outcome [12] | Potency [13] | Potency [14] | Potency [15] | Potency [16] | Potency [17] | Potency [18] | Potency [19]

CCOP(=S)(OCC)SCSP(=S)(OCC)OCC
inactive: Potency [1] | Potency [2] | Potency [3] | max response [4] 7.42% | Potency [5] | Potency [6] | Potency [7] | Potency [8] | Potency [9] | outcome [10] | Potency [11] | outcome [12] | Potency [15] | Potency [16] | Potency [17] | Potency [18] | Potency [19]

COc1ccc(C(=O)N2CCCC2=O)cc1
inactive: Potency [1] | Potency [2] | Potency [3] | max response [4] -7.3% | Potency [5] | Potency [7] | outcome [10] | Potency [11] | outcome [12] | Potency [13] | Potency [15] | Potency [16] | Potency [17] | Potency [18] | Potency [19]

CNC(=O)Oc1ccc(N(C)C)c(C)c1
inactive: Potency [1] | Potency [2] | Potency [3] | max response [4] -14.9% | Potency [5] | Potency [6] | Potency [7] | Potency [8] | Potency [9] | outcome [10] | Potency [11] | outcome [12] | Potency [13] | Potency [14] | Potency [15] | Potency [17] | Potency [19]

CC(C)NCC(O)c1ccc(N)c(C#N)c1 (centres undefined)
inactive: Potency [1] | Potency [2] | Potency [3] | max response [4] 2.86% | Potency [5] | Potency [6] | Potency [7] | Potency [8] | Potency [9] | outcome [10] | Potency [11] | outcome [12] | Potency [13] | Potency [15] | Potency [16] | Potency [17] | Potency [19]

ClCC(Cl)(Cl)Cl
inactive: Potency [1] | Potency [2] | Potency [3] | max response [4] -0.0203% | Potency [5] | Potency [6] | Potency [7] | Potency [8] | Potency [9] | outcome [10] | Potency [11] | outcome [12] | Potency [13] | Potency [15] | Potency [17] | Potency [18] | Potency [19]

CC(C)[N+](=O)[O-]
inactive: Potency [1] | Potency [2] | Potency [3] | max response [4] 0.0306% | Potency [6] | Potency [7] | Potency [8] | Potency [9] | outcome [10] | Potency [11] | outcome [12] | Potency [20] | Potency [13] | Potency [14] | Potency [15] | Potency [16] | Potency [17] | Potency [18] | Potency [19]

NC(=S)C(N)=S
inactive: Potency [1] | Potency [2] | Potency [3] | max response [4] 4.8% | Potency [5] | Potency [6] | Potency [7] | Potency [8] | Potency [9] | outcome [10] | outcome [12] | Potency [20] | Potency [13] | Potency [15] | Potency [16] | Potency [17] | Potency [18] | Potency [19]

Nc1c(Br)cc([N+](=O)[O-])cc1[N+](=O)[O-]
inactive: Potency [1] | Potency [2] | Potency [3] | max response [4] -10.5% | Potency [6] | Potency [7] | Potency [8] | Potency [9] | outcome [10] | Potency [11] | outcome [12] | Potency [20] | Potency [13] | Potency [14] | Potency [15] | Potency [16] | Potency [17] | Potency [18] | Potency [19]

c1ccc(N2CCNCC2)cc1
inactive: Potency [1] | Potency [2] | Potency [3] | max response [4] 16.9% | Potency [5] | Potency [6] | Potency [7] | Potency [8] | Potency [9] | outcome [10] | Potency [11] | Potency [20] | Potency [14] | Potency [15] | Potency [16] | Potency [17] | Potency [18] | Potency [19]

O=NN1CCN(N=O)CC1
inactive: Potency [1] | Potency [2] | Potency [3] | max response [4] -6.3% | Potency [6] | Potency [7] | Potency [8] | Potency [9] | outcome [10] | Potency [11] | outcome [12] | Potency [20] | Potency [13] | Potency [14] | Potency [15] | Potency [16] | Potency [17] | Potency [18] | Potency [19]

CC(C)CP(=S)(S)CC(C)C
inactive: Potency [1] | Potency [2] | Potency [3] | max response [4] 3.1% | Potency [5] | Potency [6] | Potency [7] | Potency [8] | Potency [9] | outcome [10] | Potency [11] | outcome [12] | Potency [14] | Potency [15] | Potency [16] | Potency [17] | Potency [18] | Potency [19]

CC(=O)C(Cl)Cl
inactive: Potency [1] | Potency [2] | Potency [3] | max response [4] 7% | Potency [5] | Potency [6] | Potency [7] | Potency [8] | outcome [10] | Potency [11] | outcome [12] | Potency [13] | Potency [15] | Potency [16] | Potency [17] | Potency [18] | Potency [19]

O=C(N[C@H]1CN2CCC1CC2)c1cc2ccoc2cn1
inactive: Potency [1] | Potency [2] | Potency [3] | max response [4] 8.57% | Potency [5] | Potency [6] | Potency [7] | outcome [10] | Potency [11] | outcome [12] | Potency [13] | Potency [14] | Potency [15] | Potency [16] | Potency [17] | Potency [18] | Potency [19]

C[C@]12CC[C@H]3[C@@H](CCC4=CC(=O)CC[C@@]43C)[C@@H]1CC[C@@H]2C(=O)O
inactive: Potency [1] | Potency [2] | Potency [3] | max response [4] 2.42% | Potency [6] | Potency [7] | Potency [8] | Potency [9] | outcome [10] | Potency [11] | outcome [12] | Potency [20] | Potency [13] | Potency [14] | Potency [15] | Potency [16] | Potency [17] | Potency [18] | Potency [19]

ClC(Cl)(Cl)C(Cl)(Cl)Cl
inactive: Potency [1] | Potency [2] | Potency [3] | max response [4] 2.47% | Potency [5] | Potency [6] | Potency [7] | Potency [8] | Potency [9] | outcome [10] | Potency [11] | outcome [12] | Potency [14] | Potency [15] | Potency [16] | Potency [17] | Potency [18] | Potency [19]
